BAZ2B inh: blocks human BAZ2B | AlphaScreen BAZ2B-H3K14Ac peptide displacement | Potency, µM (series often up to 114 µM), for the others: top-dose activity change, negative = inhibition, most hits filed as inhibitors | Q9UIF8 | AID 504333 | hit rate 4.4% among 360,000; also: % is scaled to controls: 0 for no effect and ±100 for the full control effect; nearly all actives have a fitted effect of over 60% in size
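AlphaScreen luminescence quantifies BAZ2B engagement of H3K14Ac peptide; the protein and biotinylated peptide are both at 50 nM final, buffer PBS pH 7.4 with 0.01% Tween-20, all steps at room temperature.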
JMJD2A Tudor inh: inhibitors of human JMJD2A Tudor domain; O75164; AlphaScreen JMJD2A-Tudor / H3K4me3 peptide binding; Potency, µM (highest dose often 114 µM), without a hit: top-dose activity change, negative = inhibition, hits mostly inhibitors; hit rate 4.4% among 390,000; also: % is scaled to controls: 0 for no effect and ±100 for the full control effect; nearly all actives have a fitted effect of over 50% in size
G9a inh: blocks human histone lysine methyltransferase G9a | Q96KQ7 | Potency, µM (top dose mostly 102 µM), without a hit: top-dose activity, negative = inhibition, hits mostly inhibitors | AID 504332 | G9a H3K9 monomethylation, AlphaScreen, 2 h | hit rate 8.8% among 350,000; also: % is scaled to controls: 0 for no effect and ±100 for the full control effect; nearly all actives have a fitted effect of over 75% in size
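AlphaScreen read-out: biotin-H3K9 peptide (500 nM) methylation by 20 nM enzyme with 20 uM SAM, 2 h at room temperature after 15 min compound preincubation; anti-monomethyl H3K9 antibody plus donor/acceptor beads, 10 min dark.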
Sfp inh: Sfp phosphopantetheinyl transferase inhibition | Biochemical Sfp PPTase activity, qHTS | Potency, µM, without a hit: largest response in the series, negative = inhibition, hits mostly inhibitors | hit rate 3.5% among 310,000 | AID 1490;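 also: the enzyme is Sfp with the accession as filed and its product quenches rhodamine fluorescence; 0% = enzyme reaction without inhibitor and -100% = no enzyme wells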
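Fluorescence-quenching assay with 15 nM Sfp, 5 uM rhodamine-CoA and 12.5 uM BHQ-2-labelled ybbR peptide in pH 7.6 Hepes/MgCl2 buffer. Enzyme was pre-incubated with compound for 15 min at room temperature. Rate was taken from the 30-min fluorescence change (525/598 nm).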
TDP1 block: TDP1 (human) enzyme inhibition | hit rate 0.28% among 350,000 | Potency, µM (series often up to 130 µM), without a hit: at the top dose activity change, negative = inhibition, actives largely listed as inhibitors | recombinant TDP1, AlphaScreen DNA substrate cleavage | AID 485290 | Q9NUW8; also: % is scaled to controls: 0 for no effect and ±100 for the full control effect; nearly all actives have a fitted effect of over 40% in size
Target sequence (Q9NUW8 whole entry, looked up): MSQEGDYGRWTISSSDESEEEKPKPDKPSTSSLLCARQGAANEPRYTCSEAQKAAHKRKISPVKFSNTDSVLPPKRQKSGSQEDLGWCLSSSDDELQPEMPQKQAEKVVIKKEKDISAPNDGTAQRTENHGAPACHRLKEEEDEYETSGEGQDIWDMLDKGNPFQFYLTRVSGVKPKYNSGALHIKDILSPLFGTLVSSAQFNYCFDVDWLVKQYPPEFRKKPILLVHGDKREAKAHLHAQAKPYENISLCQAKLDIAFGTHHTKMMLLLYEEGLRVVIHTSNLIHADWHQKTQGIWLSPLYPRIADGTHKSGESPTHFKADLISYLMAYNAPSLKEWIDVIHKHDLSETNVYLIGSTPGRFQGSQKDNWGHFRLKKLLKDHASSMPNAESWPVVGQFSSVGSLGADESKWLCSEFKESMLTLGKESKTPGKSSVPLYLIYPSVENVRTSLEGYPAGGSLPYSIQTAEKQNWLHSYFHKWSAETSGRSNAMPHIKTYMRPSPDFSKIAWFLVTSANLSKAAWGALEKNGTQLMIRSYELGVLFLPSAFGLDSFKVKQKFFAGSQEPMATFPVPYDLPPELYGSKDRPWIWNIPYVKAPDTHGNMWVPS
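Here, a 5' biotin and 3' phosphotyrosine-FITC DNA oligonucleotide reports Tdp1 activity: intact substrate bridges AlphaScreen beads, while cleavage leaves a 3' phosphate and drops signal. All incubations at room temperature.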
HP1b binding inh: blocks HP1-beta chromodomain binding to methylated histone tails; AlphaScreen HP1-beta / biotin-H3K9me3 peptide binding; Potency, µM (doses to about 114 µM), without a hit: top-dose activity change, negative = inhibition, usual class: inhibitors; hit rate 0.56% among 390,000; also: nearly all actives have a fitted effect of over 70% in size
Target sequence (P83916 whole entry, looked up): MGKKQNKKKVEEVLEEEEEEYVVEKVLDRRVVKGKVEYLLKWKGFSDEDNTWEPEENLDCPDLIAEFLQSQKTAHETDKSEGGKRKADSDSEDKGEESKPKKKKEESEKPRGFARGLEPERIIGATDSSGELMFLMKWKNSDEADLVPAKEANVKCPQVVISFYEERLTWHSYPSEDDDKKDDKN
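HP1-beta protein (50 nM final) preincubated 30 min at room temperature with biotinylated H3(1-18)K9me3 peptide (50 nM) in PBS pH 7.4, 0.01% Tween-20, then compound added for 30 min. AlphaScreen streptavidin donor/nickel chelate acceptor beads (10 ug/mL final), 30 min dark, luminescence read.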
Numbers without * were called inactive; ? = inconclusive; · = no result given; [ ] = dose if it differs, or a comment. Shown are actives, neighbours in structure and some others; about 12% of the full set was active somewhere. Calls follow the shape of the dose curve; as a rule, active = well fitted curve in the direction sought with a large enough effect; inconclusive = small, poorly fitted or top-dose-only effect, or another doubt; inactive = no such curve, though single readings can be large; an effect the other way counts as inactive or inconclusive. Potency is read from the fitted curve at half-maximal effect.

SMILES | BAZ2B inh | JMJD2A Tudor inh | G9a inh | Sfp inh | TDP1 block | HP1b binding inh
CCN(CC)c1ccc(/C=N/N2CCN(Cc3ccccc3)CC2)c(O)c1 | 12.6µM* | 14.1µM* | ? | -3.7% | 11.7% | -77.0%
COc1cc(C(=O)NC(C)c2cnn(-c3ccccc3C)c2C)cc(OC)c1OC (stereo not given) | -20.0% | -13.8% | 7.0%[12.7 µM] | -5.5% | 1.2% | -0.1%
Clc1ccc(CCNC(c2nnc(-c3ccccc3)o2)c2ccccc2Cl)cc1 (stereo not given) | 104.6% | 44.9% | 138.4%[59 µM] | · | -2.5% | 117.7%
CC(C)(Cc1ccc(O)cc1)NC(=O)SCc1ccccc1 | 12.1% | -10.4% | · | 8.0% | · | 39.2%
Cc1ccc2c(c1)N(C(=O)CCC(=O)NC1CCCCCC1)CC(C)O2 (stereo not given) | -27.0% | -6.9% | 11.0% | 12.1% | · | 33.6%
CCCCC(=O)NC(c1cccc([N+](=O)[O-])c1)c1c(OC(C)=O)ccc2ccccc12 (stereo not given) | ? | -24.0% | -51.0%[59 µM] | 13.8% | -4.4% | -0.6%
c1ccc(N2CCOCCOCCOCCOCCOCC2)cc1 | -18.8% | -21.8% | -9.7% | 14.9% | 2.4% | 44.5%
CC(C)OC(=O)c1c(-c2ccccc2)c(-c2ccccc2)nn(C)c1=O | 17.1% | -16.4% | ? | · | 4.7% | 31.5%
Cc1occc1C(=O)NNC(=O)Cc1ccccc1 | 1.1% | -8.1% | 0.199µM* | 14.2% | -4.0% | 18.6%
O=C(CSc1nnc(CNC(=O)c2ccccc2F)o1)NCc1ccccc1 | -24.4% | -9.4% | 15.1%[59 µM] | 10.3% | 2.6% | 25.8%
COc1cc(Nc2nc3c(S(=O)(=O)c4cccc(Cl)c4)nnn3c3ccsc23)cc(OC)c1 | -15.7% | 1.8% | 21.9%[59 µM] | · | -2.6% | 43.0%
CCN(CC(=O)NCc1ccc(Cl)cc1)C(=O)CSCC(=O)Nc1ccc(C)cc1 | -11.5% | -13.8% | ? | · | · | 10.5%
COc1ccc(/C=C/c2nnc(NC(=O)CC(C)C)s2)cc1 | -20.1% | -17.4% | 21.2% | 19.1% | · | 16.8%
O=C(CCN1CCC(c2cccs2)=N1)c1cccs1 | -15.8% | -10.5% | ? | -3.0% | 5.7% | 64.4%
CCCCNC(=O)NNc1nc(Cl)cc(C)c1C#N | -4.9% | 6.8% | 31.6µM* | -26.8% | 1.2% | 36.1%
COc1cccc(/C=N/n2c(C3CCCCC3)n[nH]c2=S)c1OC | 6.3% | ? | ? | -3.2% | · | 36.5%
Cc1cc(C)c(NC(=O)CSc2ncc3c(n2)-c2cc(Cl)ccc2N(C)S3(=O)=O)c(C)c1 | 32.7% | -14.9% | 10.8%[59 µM] | · | 2.6% | 35.6%
Cc1[nH]c2ccccc2c1C1=CC(=O)C=CC1=O | · | 3.16µM* | · | · | · | ?
O=C(C1CCN(S(=O)(=O)c2cc(Cl)ccc2Cl)CC1)N1CCCC1 | -14.5% | -2.8% | -5.1% | 5.8% | · | 39.7%
O=C(NCC1CCCO1)c1c[nH]c2ccc(S(=O)(=O)Nc3cccc(C(F)(F)F)c3)cc2c1=O (stereo not given) | 2.3% | 0.0% | 0.6%[59 µM] | · | 2.8% | 39.9%
COc1ccccc1-c1nc(SCc2ccccn2)n[nH]1 | 10.2% | -13.7% | 50.1µM* | 8.9% | 2.9% | 16.6%
CCCCNC1=CC(=O)C(=O)c2ccccc21 | -37.3% | -20.1% | -0.7% | 12.2% | -2.8% | -0.3%
Nc1ccc2nc(CCCCCCCCc3nc4ccc(N)cc4[nH]3)[nH]c2c1 | 22.4µM* | 50.1µM* | 31.6µM* | -0.9% | 6.5% | 3.7%
O=C(O)c1cccc(S(=O)(=O)Nc2ccccc2-c2ccccc2)c1 | -21.3% | -2.2% | ? | 17.9% | 6.7% | 41.7%
COc1ccc(C(C2C(=O)CC(C)(C)CC2=O)C2C(=O)CC(C)(C)CC2=O)cc1 | -15.9% | -17.4% | 44.7µM* | 25.1µM* | 3.6% | 58.3%
SMILES | BAZ2B inh | JMJD2A Tudor inh | G9a inh | Sfp inh | TDP1 block | HP1b binding inh
Cn1cc(C(=O)C(=O)N2CCCCC2)c2ccccc21 | · | -31.4% | · | · | · | 16.4%[57 µM]
O=C(c1ccc(=O)oc1)N1CCCc2ccccc21 | 44.7µM* | 50.1µM* | ? | ? | 17.8µM* | -49.3%
COc1cc(C2c3[nH]c4ccccc4c3CC3COC(=O)N32)cc(OC)c1O (stereo not given) | · | -26.4% | · | · | · | -4.3%
Cc1cc(C)nc(Nc2nc(=O)c3ccccc3s2)n1 | -3.9% | -9.8% | 39.8µM* | ? | 3.8% | 16.7%
COc1cccc(C(=O)NCCS(=O)(=O)NC2CCCC2)c1 | 13.7% | -6.8% | 31.6µM* | · | · | 19.3%
CC(=O)Nc1ccc(SC[C@H](c2ccccc2)N2CCN(CCc3ccccc3)CCC2=O)cc1 | -22.4% | · | -46.9%[59 µM] | 5.1% | 0.0% | ·
O=C1CCCC(O)=C1N=Nc1c(Cl)cc(C(F)(F)F)cc1Cl | 70.8µM* | ? | · | ? | 11.4% | -7.4%
CN(C1=C(N2CCOCC2)C(=O)c2ccccc2C1=O)c1ccccc1 | 10µM* | 15.8µM* | 10µM* | -7.4% | 14.0% | 35.5µM*
CN1C(=O)/C(=C/C=C2\SCCN2C)SC1=S | -9.9% | · | 8.91µM* | -23.9% | 2.6% | ·
COc1ccc2c(c1)Cc1sc(NC(=O)c3ccco3)nc1-2 | -43.8% | -8.0% | 56.2µM* | -18.7% | 1.9% | 16.1%
CCn1c(C)c(C)c2cc(C(=O)NCC(C)c3ccccc3)ccc21 (stereo not given) | -37.4% | ? | -33.1%[59 µM] | · | 7.9% | -8.1%
O=S(=O)(c1ccc2oc(=S)[nH]c2c1)N1CCCCC1 | -1.2% | -18.4% | 44.7µM* | 8.9% | 3.5% | 14.0%
CN1CCN(C(=O)c2ccc3c(=O)n(Cc4ccco4)c(=S)[nH]c3c2)CC1 | -5.1% | 12.6µM* | 44.7µM* | -5.1% | 3.5% | 17.2%
N/C(=N\OC(=O)Cc1ccccc1[N+](=O)[O-])c1ccccn1 | 56.2µM* | ? | ? | -29.6% | 5.4% | 12.2%

Source: PubChem BioAssay
